According to ChEMBL document CHEMBL3988442, “University of Dundee, Small-Polar-MMV Screening Library” (2021):
Out of some 48,000 compounds screened, about 13,000 (27%) showed an effect of 50% or more. This is one part of the list.

Each compound was assayed on Wolbachia pipientis (assay: Anti-Wolbachia Cell-Based Screen). Conditions: 5 µM.
Assay type: functional
Parameters: scale not given: in the data most compounds retested in dose-response had high values

SMILES	Percent Effect [%]
CCN(CC)CCNCc1cc(O)c2cc(C)ccc2n1	11.73
Cc1cc(CN2CCN(S(C)(=O)=O)CC(C(=O)N(C)C)C2)no1 (configuration not stated)	130.4
OC(CN1CCN(CC2CCCCC2)CC1)c1ccccc1 (configuration not stated)	21.16
CN(C)CCN1CC[C@H]2[C@@H]1CCN2Cc1ccc2c(c1)OCO2	-11.21
CC1CN(CC2CCCCC2)CCN1c1ccc2nncn2n1 (configuration not stated)	-9.658
CN1CCS(=O)(=O)[C@@H]2CCN(C(=O)c3ccccc3)CC[C@@H]21.O=C(O)C(F)(F)F	-7.841
Cc1nc(CCNC(=O)C2CCN(C(C)C)CC2)sc1Cl	3.943
CC(C)CCN1CC2(CCCN(C(=O)NCc3cccs3)C2)CCC1=O (configuration not stated)	1.307
O=C(O)C(F)(F)F.O=C(c1c[nH]cn1)N1CCC(F)(F)C2(CCN(c3cnccn3)C2)C1 (configuration not stated)	-14.15
Cc1noc(C)c1-c1cccc(CC2CCN(C(=O)c3cscn3)C2)n1 (configuration not stated)	131.4
Cc1ncc(CNC(=O)CCc2cccc(F)c2)c(C2CCCN2C)n1 (configuration not stated)	2.906
CN(Cc1ccsc1)C(=O)Nc1ccc(S(C)(=O)=O)nc1	-1.265
CC(C)CNc1nc2c(cc1C(=O)NCC1CC1)CCNCC2	3.893
O=C(c1cnc(COc2ccccc2)nc1O)N1CCC(F)(F)CC1	10.39
CS(=O)(=O)N1CCCC12CCCN(C(=O)c1ccncc1)C2 (configuration not stated)	-13.2
CC(=O)NCCNC(=O)C1(Oc2cccnc2C)CCNCC1	-9.586
Cc1cc(-c2cnc(NC3CCCC3)nc2-c2ccco2)on1	111.9
Cc1cc(NC(=O)Cn2nc(C)c(C#N)c2N)ccc1Br	-7.247
Cc1c(C2CCOC(C)(C)C2)nc(N)c(C#N)c1-c1ccc(O)cc1 (configuration not stated)	105.2
COCCNc1ncc(-c2cccc(OC)c2)c(-c2nccn2C)n1	73.04
CC(C)Cc1noc(CN2CCN(C(=O)c3ccccc3F)CC2)n1	100.3
O=C(NCc1ccco1)Nc1ccc2nc(N3CCOCC3)oc2c1	-0.2531

SMILES	Percent Effect [%]
CN1CCCC2(CCN(C(=O)CCn3cncn3)C2)C1=O (configuration not stated)	-41.8
Cn1c(-c2ccccc2Cl)nc2cc(C(=O)NCCS(C)(=O)=O)cnc21	0.8241
Cc1ccccc1S(=O)(=O)CCOC(C)C	-3.521
Cc1ncc2c(n1)CN(CC(=O)Nc1cccnc1)CC2	115.5
Cc1cccc(C(=O)N2CCCn3c(CN4CCCCC4)nnc3C2)c1	-5.352
NC(=O)C(NCCc1ccc(Cl)s1)c1ccccc1 (configuration not stated)	0.1259
Cc1ccc2[nH]c3c(c2c1)CN(C(=O)CN(C)CC1OCCO1)CC3	95.71
c1cnn(Cc2ccc(CN3CCC4(CCNCC4)C3)cc2)c1	15.29
CN(Cc1ccccc1)CC(C)(C)NC(=O)c1cnccn1	4.118
COc1cccc(O)c1CN1CCCC(Nc2cccc(F)c2)C1 (configuration not stated)	-13.27
COc1cc(N2CCC3(CC2)CCN(c2cccnc2)C3=O)ncn1.O=C(O)C(F)(F)F	-8.044
O=C(NCCNC(=O)C1CCN(CC(F)(F)F)CC1)c1ccoc1	16.83
Cc1cc(C)nc(Nc2cccc(C3CCCN(C(C)C)C3)n2)n1 (configuration not stated)	76.23
CN(C)Cc1ccnc(C2CN(CCc3ccccc3)CCO2)n1 (configuration not stated)	102.6
CC(C1CC1)N(C(=O)NCCCn1nc2ccccn2c1=O)C1CC1 (configuration not stated)	-19.29
CCC(CO)N(Cc1cccc(-n2cccn2)c1)Cc1ccccn1 (configuration not stated)	-1.98
CC(C#N)CSc1ccccc1NCC(=O)Nc1ccc(F)cc1 (configuration not stated)	-2.506
COCCCN1CC2(CCCCN2C(=O)COC)CC1=O (configuration not stated)	-19.41
CN(C)C1CC2(CCN(C(=O)c3csnn3)CC2)c2ccccc21.O=C(O)C(F)(F)F (configuration not stated)	-2.029
Cc1nn(C)c(C)c1C1CCCN1Cc1noc(C2CC2)n1 (configuration not stated)	0.5745
O=C(NC1(C(=O)NCC2CC2)CCCC1)C1Cc2cc(F)ccc2O1 (configuration not stated)	-11.6
COC(=O)[C@H](C)NC(=O)Cc1c(C)nc2cc(=O)[nH]n2c1C	-6.844

SMILES	Percent Effect [%]
Cc1noc([C@@H]2CC[C@@H]3[C@@H](CCN3c3nnc(C)s3)O2)n1.O=C(O)C(F)(F)F	108.3
O=C(NC1CCCN(c2ccccc2Cl)C1)c1nc(=O)[nH][nH]1 (configuration not stated)	109.8
Cc1ccc(CN2CCC(CNC(=O)Cn3cncn3)CC2)cc1	-4.206
CC(C)c1noc(C(C)N2CCN(Cc3noc(C4CC4)n3)CC2)n1 (configuration not stated)	18.72
CC(NC1(CNS(C)(=O)=O)CCCC1)c1ccccc1 (configuration not stated)	-3.236
Cc1nn(C)c(Cl)c1CNCc1cccnc1N1CCCCC1.Cl	128.1
CNC(=O)C1CN(c2ncccn2)CCN1Cc1ccccc1 (configuration not stated)	91.24
O=C(c1cc2ccccc2o1)N1CCN(Cn2cc(Cl)cn2)CC1	-7.476
Oc1nc(-c2cnccn2)nc2c1CCN(Cc1ccccn1)C2	89.8
Cc1cc(C(=O)N2C[C@H](CO)C[C@H](CN3CCOCC3)C2)nc(C)n1	-11.42
COC(=O)COc1nc(CC(C)C)c2c(c1C#N)CCCC2	13.1
COCC1CN(Cc2c(C)noc2C)Cc2ccnn2C1.O=C(O)C(F)(F)F.O=C(O)C(F)(F)F (configuration not stated)	-2.816
Cc1cncc(C(=O)N[C@@H]2CC[C@@H](N3CCOCC3)[C@@H]2O)c1	120
COC1COC2(CCN(S(=O)(=O)c3ccc(F)cc3)CC2)C1 (configuration not stated)	-4.083
CCN1Cc2ccccc2CC2(CCN(C)CC2)C1=O	106.4
CCCC(Nc1nc(COCC)nc2c1CCNCC2)c1nccn1C (configuration not stated)	3.628
Nc1nc(C2CCN(C(=O)c3cnco3)CC2)cs1	114.6
CCn1nc(C)c(CNC(=O)c2cn(CCC3CCCCN3)nn2)c1C (configuration not stated)	-6.64
CCC(CO)N(Cc1ccco1)C(=O)c1cccnc1NC (configuration not stated)	-5.429
Cn1ccnc1CN1C[C@@H](F)[C@@H](OCc2nc3cnccc3[nH]2)C1	4.118
CNc1cc(CNC(=O)c2ccccn2)nc(-c2ccncc2)n1	-12.05
COc1ccc(-c2cc(CN)nc3ccnn23)cc1.Cl	124.4

SMILES	Percent Effect [%]
CC(=O)NCC(Cc1cccc(F)c1)n1cccc1 (configuration not stated)	7.369
Cc1ncccc1-c1cc2cccnc2n1CCCNC(=O)C1CC1.Cl	102.7
Cn1c(Cn2ccnc2)nnc1C1CCCN(Cc2ccncc2)C1 (configuration not stated)	-0.06506
Cc1noc(C)c1C(=O)N1CCCC(c2c(C)c(=O)nc3n2CCC3)C1 (configuration not stated)	87.08
O=C(NC1CC1)N(CCc1ccccc1)C1CCOC1 (configuration not stated)	-8.792
Cc1ccnn1CCC(=O)N1CCCC[C@@]2(C)[C@@H]1CCC(=O)N2C	76.68
Cc1ccccc1CS(=O)(=O)Cc1nc(C2CC2)no1	-6.253
COC(=O)c1cccc(C(=O)N(C)Cc2cccc(F)c2)c1	85.67
CCNC(=O)NC(=O)CN1CCOC(c2ccc(Br)cc2)C1 (configuration not stated)	-12.38
O=C(NCCNc1ncccn1)N1CCSCC1	-3.552
CN1CCCN(C(=O)c2cnc(Cc3c(Cl)cccc3Cl)nc2O)CC1	6.628
O=C(CCCc1cn[nH]c1)N1C[C@@H](CN2CCOCC2)[C@@H](CO)C1	24.78
O=C(CC1CC1)N1CCC2(CC1)CN(Cc1cccnc1)C(=O)CO2.O=C(O)C(F)(F)F	85.91
CC(=O)N(C)C(c1cccnc1)c1ccc(F)c(F)c1 (configuration not stated)	0.3352
Cc1c(CN2C[C@H](O)[C@@H](N3CCOCC3)C2)[nH]c2ccc(F)cc12	90.42
COc1cc(C)nc(N2CCN(C(=O)c3ccccc3C)CC2)n1	2.606
COc1c(F)cc(NCC(=O)NC(C)(C#N)C2CC2)cc1F (configuration not stated)	-10.88
Cc1nc(N2CCN(C(=O)c3cccnc3)CC2)cc(-n2cccc2)n1	13.16
COCCn1ccnc1C1CCN(C(=O)C(O)c2ccc(F)cc2)CC1 (configuration not stated)	-18.13
Cc1nn(CC(=O)Nc2cccc(F)c2)c(N)c1C#N	-11.77
Cc1cc(=O)[nH]c(NCCNC(=O)c2ccccc2N2CCCC2)n1	13.63
CC(C)c1cc(C(=O)N2CCc3ccccc3C2C(=O)O)nn1C (configuration not stated)	7.9

SMILES	Percent Effect [%]
c1cc(-c2cncc(C3CCNCC3)n2)n[nH]1	120.5
Cc1nc(O)cc(C2CCCN(C(=O)CN(C)c3ccccc3)C2)n1 (configuration not stated)	1.624
CN(C)C(=O)N1CCC2(CC1)CN(CC1CC1)CC21CCNC1=O.O=C(O)C(F)(F)F (configuration not stated)	-46.87
Cc1cccnc1[C@H](C)Nc1nc(-c2cccnc2)nc2c1CNC2	-9.004
O=C(c1ccco1)N1CC[C@@H]2O[C@@H](COCC3CCOCC3)CC[C@@H]21	-0.1018
CCN(CC)C1CCN(C(=O)c2cc(-n3cccn3)ccc2Cl)CC1	93.46
CC(C)CCC(=O)N1CCC(c2nnc(CN(C)CCO)n2C)CC1	-15.68
CN(C)CCOCc1nnc2n1CCN(Cc1ccc(F)cc1)CC2.O=C(O)C(F)(F)F.O=C(O)C(F)(F)F	109.9
CCN1CCN(C(=O)c2ccnc(N(C)C)c2)CC1	-10.63
O=C(NCc1nncn1C1CC1)C1(c2cccc(F)c2)CCOCC1	0.3927
O=C(Cc1csc(-c2ccccc2F)n1)NCc1ccc(C(=O)O)cc1	91.75
Cc1cccc2c1CCN(c1cc(N3CCCC3CO)ncn1)C2 (configuration not stated)	1.096
Cc1cccnc1CNCC1(O)CCCN(CC2CCCCC2)C1=O (configuration not stated)	-7.545
CC(c1nc(C2CC2)no1)N1CCN(Cc2cccc(C#N)c2)CC1 (configuration not stated)	-8.29
O=C(NCCCNC(=O)c1cccc(O)c1)Nc1ccc(Cl)cc1	112
CC(C)(C)c1nnc(NCc2ccc(F)cc2)o1	-7.164
CN(C)S(=O)(=O)NCc1nc(-c2cccc(F)c2)c(-c2ccccn2)[nH]1	-1.399
CN(Cc1nnc2n1CCC2)C(=O)Cc1ccc2c(c1)OCCO2	-1.07
CC(C)Oc1ccc(CN2CCC(Cc3nnc(CO)n3C)CC2)cc1	-3.16
